For 25 compounds, relative cell viability results are on record in the supplement of paper PMC10670038.

Molecules are shown by their SMILES. ± gives the standard deviation of the averaged measurements. Over roughly 2,000 compounds, “relative cell viability vs DMSO, compound alone” has its median near 1.1; the lowest 2% begin near 0.29. Only a selection was taken, and the lowest values are over-represented in it overall.

The experiment relates to TE10. The experiment is described as follows: relative cell viability vs DMSO, compound alone (fraction); TE10 is an esophageal squamous carcinoma line; higher = less cytotoxic. Conditions: 2 µM; 48 h. On the procedure:
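TE10 ESCC cells (1,000/well, 384-well plates) were treated with Selleck bioactive library compounds at 2 uM alone for 48 h. Viability was read by CellTiter-Glo and expressed relative to DMSO wells. Two technical replicates (A, B).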
As to `NC(=O)N/N=C/c1ccc([N+](=O)[O-])o1` [Nitrofural], the relative cell viability came out at 1.02 ± 0.057.

In the case of `Cc1ccc(S(=O)(=O)c2ccc([N+](=O)[O-])o2)cc1`, the relative cell viability came to 0.286 ± 0.0092.

`COc1ccc(/C=C/C(=O)C2(C(=O)/C=C/c3ccc(OC)c(OC)c3)CCCCC2)cc1OC`: the relative cell viability was determined as 0.726 ± 0.088.

For the compound `Cc1c(F)cc(C(=O)NC2CC2)cc1-c1ccc(C(=O)NCC(C)(C)C)cn1`, the relative cell viability came to 0.959 ± 0.18.

In the case of `Cc1c(Nc2ncccc2C(=O)O)cccc1C(F)(F)F` [Flunixin Meglumin], the relative cell viability was determined as 0.994 ± 0.028.

In turn, `COc1cc2c(cc1OC)CN(CCc1ccc(NC(=O)c3cccc4c(=O)c5cccc(OC)c5[nH]c34)cc1)CC2` yielded a relative cell viability of 1.03 ± 0.056.

Take `CNCCc1ccccn1` [Betahistine 2HCl]: the relative cell viability was found to be 0.903 ± 0.18.

For `COC1=CC(=O)C[C@@H](C)[C@]12Oc1c(Cl)c(OC)cc(OC)c1C2=O` [Griseofulvin], the relative cell viability turned out to be 1.12 ± 0.06.

Take `O[C@@H](COc1cccc2ncccc12)CN1CCN(C2c3ccccc3[C@@H]3[C@H](c4ccccc42)C3(F)F)CC1` (stereo not given in full): the relative cell viability was found to be 1.14 ± 0.082.

Compound `CCn1c(N)c(C(=O)NC)c(=O)c2ccc(C#CC(C)(O)COC)nc21` (stereo not given) gave a relative cell viability of 0.979 ± 0.17.

`C#CCC(Cc1cnc2nc(N)nc(N)c2n1)c1ccc(C(=O)N[C@@H](CCC(=O)O)C(=O)O)cc1` (stereo not given in full) [Pralatrexate]: the relative cell viability was found to be 0.1336 ± 0.00088.

Consider `Cc1nc(=O)c2cc(CN(C)c3ccc(C(=O)N[C@@H](CCC(=O)O)C(=O)O)s3)ccc2[nH]1` [Raltitrexed], for which the relative cell viability stood at 1.07 ± 0.086.

Regarding `CN(Cc1cnc2nc(N)nc(N)c2n1)c1ccc(C(=O)N[C@@H](CCC(=O)O)C(=O)O)cc1` [Methotrexate], the relative cell viability was determined as 0.143 ± 0.0081.

`CC(C)c1cnn2c(NCc3ccccc3)cc(NCCCCCCN)nc12` registered a relative cell viability of 1.08 ± 0.063.

Consider `CNC(=O)CN1CCC(Oc2cc3c(Nc4cccc(Cl)c4F)ncnc3cc2OC)CC1` [AZD8931 (Sapitinib)], for which the relative cell viability worked out at 1.21 ± 0.015.

With `Cc1c(C(N)=O)cc([N+](=O)[O-])cc1[N+](=O)[O-]` [Dinitolmide], the relative cell viability stood at 1.0978 ± 0.00018.

As for `Cc1ccccc1C(C(=O)NC1CCCCC1)N(C(=O)Cn1ccnc1C)c1cccc(F)c1` (stereo not given), the relative cell viability was determined as 0.989 ± 0.22.

`CCCCCCCCCCCCCCCC[N+](C)(C)C` [Cetrimonium Bromide (CTAB)] yielded a relative cell viability of 1.05 ± 0.039.

In turn, `CC1=NN(c2ccc(C(=O)O)cc2)C(=O)C1=Cc1ccc(-c2cc(C)c(C)cc2[N+](=O)[O-])o1` yielded a relative cell viability of 1.04 ± 0.022.

For the compound `Nc1nc(CC(=O)Nc2ccc(CCNC[C@H](O)c3ccccc3)cc2)cs1` [Mirabegron], the relative cell viability amounted to 0.954 ± 0.11.

In the case of `NC(=O)c1cccc(-c2cccc(OC(=O)NC3CCCCC3)c2)c1`, the relative cell viability was determined as 1.17 ± 0.024.

`CC#CC(=O)Nc1ccc2ncnc(Nc3cccc(Br)c3)c2c1` returned a relative cell viability of 0.773 ± 0.043.

`CN(C)c1ccc(C(=C2C=CC(=[N+](C)C)C=C2)c2ccc(N(C)C)cc2)cc1` [Crystal Violet] returned a relative cell viability of 0.278 ± 0.006.

`CN(C)C(=O)c1cc2cnc(Nc3ccc(N4CCNCC4)cn3)nc2n1C1CCCC1` showed a relative cell viability of 1.147 ± 0.008.

As to `Nc1c(CC(=O)O)cccc1C(=O)c1ccc(Br)cc1` [Bromfenac Sodium], the relative cell viability was 1.09 ± 0.046.
